The record followed here is PubChem BioAssay (NCI).

About 83,000 compounds went through this panel and 20% of them were active in at least one assay; those are over-represented in the sample as a whole.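 Assay: single dose, 48 h. Readout: percent growth (0 = no net growth; negative = cell death). Active: <10.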 A number with no mark means an inactive call. The source made the active and inactive calls.

Holding throughout (test): NCI-60 one-dose screen, 48 h (100 = growth as untreated, 0 = no growth, -100 = all killed)
One experiment relates to EKVX NSCLC. The following applies: 10 µM unless noted.
The subject of a further experiment is SN12C renal. The following applies: 10 µM unless noted.
A further experiment concerns UO-31 renal. The following applies: 10 µM unless noted.
The subject of another experiment is TK-10 renal. The following applies: 10 µM unless noted.
Another experiment relates to ACHN renal. The following applies: 10 µM unless noted.
For another experiment, the system named is A498 renal. The following applies: 10 µM unless noted.
The test system of a further experiment is CCRF-CEM leukemia. The following applies: 10 µM unless noted.
A further experiment deals with MOLT-4 leukemia. The following applies: 10 µM unless noted.
The subject of the next experiment is SR leukemia. The following applies: 10 µM unless noted.
The test system of a further experiment is RPMI-8226 leukemia. The following applies: 10 µM unless noted.
The next experiment relates to OVCAR-8 ovarian. The following applies: 10 µM unless noted.
The next experiment deals with OVCAR-5 ovarian. The following applies: 10 µM unless noted.
Another experiment deals with OVCAR-4 ovarian. The following applies: 10 µM unless noted.
Another experiment has as its system IGROV1 ovarian. The following applies: 10 µM unless noted.
In another experiment the test system is OVCAR-3 ovarian. The following applies: 10 µM unless noted.
Another experiment has as its system HS 578T breast. The following applies: 10 µM.
The test system of a further experiment is NCI/ADR-RES ovarian. The following applies: 10 µM unless noted.
Another experiment concerns SK-OV-3 ovarian. The following applies: 10 µM unless noted.
The subject of another experiment is CAKI-1 renal. The following applies: 10 µM unless noted.

For the compound `CCOc1ccc([C@@H]2[C@@H](Oc3ccccc3)C(=O)N2c2cc(OC)c(OC)c(OC)c2)cc1`, the growth with EKVX NSCLC was 43.5%; in the experiment with SN12C renal, 31.4%; with UO-31 renal, 35.3%; with TK-10 renal, 48.1%; with ACHN renal, 25.3%; with A498 renal, -9.61% (active). Moreover, the growth in the experiment with CCRF-CEM leukemia was 7.6% (active); in the experiment on MOLT-4 leukemia, 5.59% (active); in the experiment on SR leukemia, 5.44% (active); in the experiment with RPMI-8226 leukemia it was 5.16% (active); in the experiment on OVCAR-8 ovarian, 24.2%; in the experiment with OVCAR-5 ovarian, 43%. Further, the growth was 43.9% in the experiment on OVCAR-4 ovarian; 21.5% with IGROV1 ovarian; -8.31% (active) in the experiment on OVCAR-3 ovarian; 34.6% with HS 578T breast; 14% in the experiment on NCI/ADR-RES ovarian.

For `Cc1ccc2oc(=O)cc(-c3nc4ccc([N+](=O)[O-])cc4[nH]3)c2c1`, the growth in the experiment on EKVX NSCLC is 62.6%; in the experiment on SN12C renal, 59.7%; in the experiment on UO-31 renal, 51.7%; with TK-10 renal, 62%; in the experiment on ACHN renal, 63%; in the experiment with A498 renal it was 43.7%. Moreover, the growth with CCRF-CEM leukemia was 51.6%; in the experiment on MOLT-4 leukemia, 39.6%; with SR leukemia, 83%; in the experiment with RPMI-8226 leukemia, 30.9%; with OVCAR-8 ovarian it was 55.6%; with OVCAR-5 ovarian, 98.3%. In addition, the growth in the experiment on OVCAR-4 ovarian is 31.3%; with SK-OV-3 ovarian, 79.4%; with IGROV1 ovarian it was 70.6%; with OVCAR-3 ovarian it was 43.5%; in the experiment with HS 578T breast, 63.9%; in the experiment on NCI/ADR-RES ovarian, 20.9%.

Take `Cc1n(Cc2ccc3ccccc3n2)cc[n+]1Cc1ccc2ccccc2n1`: the growth with EKVX NSCLC is 80.7%; in the experiment with SN12C renal, 77.9%; in the experiment with UO-31 renal, 87.3%; in the experiment on TK-10 renal, 80.8%; with ACHN renal, 103%; in the experiment with A498 renal, 88.5%. In addition, the growth in the experiment with CCRF-CEM leukemia was 76.2%; in the experiment with MOLT-4 leukemia, 98.3%; with SR leukemia, 48.8%; with RPMI-8226 leukemia, 24.6%; with OVCAR-8 ovarian, 97.9%; in the experiment on OVCAR-5 ovarian, 83.4%. The growth in the experiment with OVCAR-4 ovarian was 24.1%; with SK-OV-3 ovarian, 91.1%; with IGROV1 ovarian it was 64.4%; in the experiment on OVCAR-3 ovarian, 54.8%; in the experiment on HS 578T breast, 92.1%; in the experiment with NCI/ADR-RES ovarian, 98.7%.

Turning to `O=c1cc(N2CCOCC2)oc2c(-c3ccc4c(c3)OCCO4)csc12`, the growth was 9.76% (active) in the experiment on EKVX NSCLC; 20.2% in the experiment with SN12C renal; 1% (active) in the experiment on UO-31 renal; -14.5% (active) in the experiment on TK-10 renal; 6.19% (active) with ACHN renal; -41% (active) in the experiment on A498 renal. In addition, the growth is 28% with CCRF-CEM leukemia; 4.69% (active) in the experiment on MOLT-4 leukemia; 13.9% in the experiment on SR leukemia; -0.399% (active) in the experiment on RPMI-8226 leukemia; 13.8% in the experiment on OVCAR-8 ovarian; 18.1% in the experiment with OVCAR-5 ovarian. In addition, the growth in the experiment on OVCAR-4 ovarian was 11.5%; in the experiment with SK-OV-3 ovarian, -17.3% (active); with IGROV1 ovarian, -9.54% (active); in the experiment with OVCAR-3 ovarian it was 19.1%; in the experiment with HS 578T breast it was -7.53% (active); with NCI/ADR-RES ovarian, 16.5%.

For the compound `COc1ccc([C@@H]2[C@@H](Oc3ccccc3)C(=O)N2c2cc(OC)c(OC)c(OC)c2)cc1F`, the growth is 34.6% in the experiment on EKVX NSCLC; 24.6% in the experiment on SN12C renal; 24.4% in the experiment on UO-31 renal; 44.7% with TK-10 renal; 21.5% with ACHN renal; -9.03% (active) in the experiment on A498 renal. In addition, the growth with CCRF-CEM leukemia was 8.73% (active); in the experiment with MOLT-4 leukemia it was 6.79% (active); in the experiment on SR leukemia, 5.09% (active); with RPMI-8226 leukemia, 3.15% (active); in the experiment on OVCAR-8 ovarian, 6.55% (active); in the experiment on OVCAR-4 ovarian, 39%. The growth in the experiment with SK-OV-3 ovarian was 16.6%; in the experiment on IGROV1 ovarian, 18.5%; with OVCAR-3 ovarian, 1.08% (active); with HS 578T breast it was 26%; with NCI/ADR-RES ovarian, 12.2%.

With `Cc1nc2c(-c3cnc(N)nc3)nc(N3CCOCC3)nc2n1C(C)C`, the growth was 9.04% (active) with EKVX NSCLC; 12.8% with SN12C renal; -12.1% (active) with UO-31 renal; -33% (active) in the experiment on TK-10 renal; 2.76% (active) with ACHN renal; 0.604% (active) in the experiment with CAKI-1 renal. Also, the growth was -39.2% (active) with A498 renal; 6.75% (active) in the experiment on MOLT-4 leukemia; 7% (active) in the experiment with SR leukemia; 12.8% with RPMI-8226 leukemia; -8.95% (active) in the experiment with OVCAR-8 ovarian; 7.67% (active) in the experiment on OVCAR-5 ovarian. Moreover, the growth in the experiment on OVCAR-4 ovarian is -3.01% (active); with SK-OV-3 ovarian, -39.7% (active); in the experiment on IGROV1 ovarian, -24.7% (active); in the experiment with OVCAR-3 ovarian it was 10%; with NCI/ADR-RES ovarian, -5.49% (active).

Consider `CCCCc1n(Cc2ccc3ccccc3n2)cc[n+]1Cc1ccc2ccccc2n1`, for which the growth in the experiment on EKVX NSCLC is 50.9%; with SN12C renal, 4.6% (active); in the experiment with UO-31 renal, 83.5%; with TK-10 renal, 27.6%; in the experiment with ACHN renal it was 96.1%; with A498 renal, 7.39% (active). The growth in the experiment with CCRF-CEM leukemia is 23.3%; in the experiment on MOLT-4 leukemia, 14.9%; with SR leukemia, 6.57% (active); in the experiment with RPMI-8226 leukemia, -20.3% (active); in the experiment on OVCAR-8 ovarian, 15%; in the experiment on OVCAR-5 ovarian, 25.2%. For the same compound, the growth in the experiment with OVCAR-4 ovarian is 14%; with IGROV1 ovarian, 17.8%; with OVCAR-3 ovarian, 9.83% (active); in the experiment with NCI/ADR-RES ovarian it was 97.9%.

In the case of `CCCc1n(Cc2ccc3ccccc3n2)cc[n+]1Cc1ccc2ccccc2n1`, the growth is 58.1% in the experiment on EKVX NSCLC; 9.65% (active) in the experiment on SN12C renal; 86.5% in the experiment with UO-31 renal; 62.1% in the experiment with TK-10 renal; 98.1% in the experiment on ACHN renal; 35.4% with A498 renal. The growth with CCRF-CEM leukemia is 36.2%; in the experiment with MOLT-4 leukemia, 23.2%; in the experiment on SR leukemia, 13%; in the experiment on RPMI-8226 leukemia it was -10.8% (active); in the experiment on OVCAR-8 ovarian it was 35.6%; with OVCAR-5 ovarian, 47.7%. Besides, the growth in the experiment on OVCAR-4 ovarian was 8.56% (active); in the experiment with SK-OV-3 ovarian, 61.6%; in the experiment with IGROV1 ovarian, 30.6%; in the experiment on OVCAR-3 ovarian, 9.64% (active); with HS 578T breast, 58.8%; in the experiment on NCI/ADR-RES ovarian, 98.4%.

With `COc1ccc(/C(=C\c2cc(OC)c(OC)c(OC)c2)C(=O)N2CCCNCC2)cc1`, the growth was 104% with EKVX NSCLC; 106% with SN12C renal; 85.9% in the experiment on UO-31 renal; 101% in the experiment on TK-10 renal; 109% with ACHN renal; 99.1% in the experiment with A498 renal. Besides, the growth in the experiment with CCRF-CEM leukemia is 99.9%; in the experiment on MOLT-4 leukemia it was 94.7%; in the experiment with SR leukemia it was 103%; with RPMI-8226 leukemia it was 107%; in the experiment on OVCAR-8 ovarian, 103%; in the experiment on OVCAR-5 ovarian, 111%. Besides, the growth with OVCAR-4 ovarian is 112%; with SK-OV-3 ovarian, 103%; with IGROV1 ovarian, 113%; in the experiment on OVCAR-3 ovarian it was 116%; with HS 578T breast, 107%; in the experiment with NCI/ADR-RES ovarian, 112%.
